# From PubChem
# A selection: hits, their analogues and other compounds. The true share with any hit is near 0.85%.
# Coupling enz: counter-screen for Giardia aldolase inhibitors: coupling enzyme system; coupling enzyme system counterscreen, AmpLite Red fluorescence; activity change, negative = inhibition, % at 58.2 µM, hits read low; 0.67% of 290,000 active; AID 2472; in the data active means activity change below about -30%
#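 Fluorescence at 525 nm excitation and 598 nm emission measured inhibition of the coupled detection system without aldolase. Compounds (at 57.5 uM final) were preincubated 10 min at room temperature with coupling enzyme reagent before a 20 min substrate/AmpLite Red step.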
# GAA glycogen mod: GAA glycogen-cleavage inhibition or activation. recombinant GAA, glycogen substrate, Amplex Red glucose oxidase fluorescence. Potency, µM (doses to about 76.4 µM), without a hit: at the top dose activity change, negative = inhibition, most hits filed as inhibitors. 0.38% of 300,000 active. AID 2100;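 further: potency means the concentration at half of the fitted maximal effect; 0% = full enzyme reaction and -100% = no-enzyme basal signal; the screen sought inhibitors and activators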
#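 Natural-substrate format: glycogen cleavage by 4 nM human enzyme, glucose read by Amplex Red coupling (Ex 573, Em 610 nm). Normalized to enzyme and no-enzyme controls.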
# GAA inh: alpha-glucosidase (human) inhibition. P10253. purified human GAA, 4-MU-alpha-glucoside fluorescence. Potency, µM (doses to about 76.9 µM), inactives show top-dose activity change, negative = inhibition, hits mostly inhibitors. 0.005% of 200,000 active. AID 1466;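 further: potency means the concentration at half of the fitted maximal effect; plate controls were uninhibited enzyme wells for no effect and no-enzyme background for full effect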
#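 Endpoint fluorogenic read: 20 min room-temperature reaction of 4 nM human alpha-glucosidase with 400 uM 4-methylumbelliferyl-alpha-D-pyranoside, pH 5.0, quenched with 1M NaOH/1M glycine pH 10. AC50 from Hill modeling.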
# aGlu spleen mod: lysosomal alpha-glucosidase (human) modulation. P10253. human spleen homogenate, 4-MU-alpha-glucoside fluorescence. AID 2112. 0.006% of 240,000 active. Potency, µM (doses to about 79.9 µM), for the others: at the top dose activity change, negative = inhibition, actives largely listed as inhibitors;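 further: potency means the concentration at half of the fitted maximal effect; 0% = enzyme with vehicle and -100% = no enzyme basal signal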
#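 Human spleen homogenate (1 ug) with 4-methylumbelliferyl-alpha-D-glucopyranoside (1 mM final) in 50 mM citrate/phosphate pH 5.0, 0.01% Tween-20; 40 min at 37 C. Stopped at pH 10; 4-MU fluorescence Ex 365/Em 440 nm; AC50 by Hill fit.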
# B2AR arrestin: beta2AR (human) beta-arrestin recruitment activity. P07550. beta-arrestin recruitment to beta2AR, cell-based reporter. Potency, µM (titrated, usually from 46.1 µM), for inactives: at the top dose activation, hits mostly activators. 0.02% of 330,000 active;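 further: potency means the concentration at half of the fitted maximal effect; 0% = DMSO controls and full agonism = EC100 isoproterenol or metaproterenol; nearly all actives have a fitted effect of over 65% in size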
# Target sequence (P07550 whole entry, looked up): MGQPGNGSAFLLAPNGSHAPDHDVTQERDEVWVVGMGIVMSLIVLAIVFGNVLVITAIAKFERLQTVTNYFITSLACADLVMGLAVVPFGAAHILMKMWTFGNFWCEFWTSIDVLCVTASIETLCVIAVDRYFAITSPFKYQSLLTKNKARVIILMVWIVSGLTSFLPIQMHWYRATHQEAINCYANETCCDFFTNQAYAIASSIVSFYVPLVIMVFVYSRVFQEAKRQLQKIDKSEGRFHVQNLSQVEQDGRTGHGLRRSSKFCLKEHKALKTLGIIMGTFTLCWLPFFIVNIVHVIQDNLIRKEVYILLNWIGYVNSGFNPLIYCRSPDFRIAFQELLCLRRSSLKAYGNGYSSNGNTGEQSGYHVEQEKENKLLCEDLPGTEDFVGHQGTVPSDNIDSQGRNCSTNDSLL
# Active calls of the source: *; ? = inconclusive; . = no result given; ! = not confirmed by another sample; [ ] = remark or other dose. Unless noted, the call rests on the fitted dose curve; in most records, active means well fitted curve in the direction sought with a large enough effect; inconclusive means small, poorly fitted or top-dose-only effect, or another doubt; inactive means no such curve, though single readings can be large; an effect the other way counts as inactive or inconclusive. Unless noted, on the % scale 0 is the no-effect control and ±100 the full control effect.
SMILES,Coupling enz,GAA glycogen mod,GAA inh,aGlu spleen mod,B2AR arrestin
CCCC(=O)Nc1nc2c(ncn2[C@@H]2O[C@H]3COP(=O)(O)O[C@@H]3[C@@H]2OC(=O)CCC)c(=O)[nH]1,0,.,.,2%,.
O=C1NCCCc2c1oc1ccc(O)cc21,2,-7%,-6%,-12%,-1%
Cc1ccc(C)n1-c1ccc(N(C)C)cc1,-30*,-2%,-5%,11%,0%
COc1cc(/C=C2/C(=O)N(c3ccccc3)N=C2C)ccc1OS(=O)(=O)c1ccccc1,-42*,4%,-6%,0%,-1%
Cc1cc2c(c(=O)n1-c1ccccc1)C1O[C@](c3ccsc3)(Cc3cc(C#N)ccc31)O2,0,9%[15.3 µM],.,.,-1%[9.22 µM]
Cc1ccc(S(=O)(=O)/C=C\C#N)cc1,4,.,.,16%,.
CC(=Nc1cc(C(=O)c2ccccc2)ccc1N)C1=C(O)CC(C)(C)CC1=O,-20,-8%,-21%,0%,0%
COC(=O)Cn1cnc2c(nnn2-c2ccc(F)cc2)c1=O,0,15%[76.3 µM],.,.,-1%
CCOC(=O)c1ccc(NC(=O)C2CCN(C(=O)N3CC(C)Oc4ccc(C)cc43)CC2)cc1 (configuration not stated),.,15%[76.3 µM],.,.,.
CCOc1ccccc1NS(=O)(=O)c1cccs1,-41*,1%,1%,-1%,0%
COc1ccc(-c2oc3ncn4nc(-c5ccccc5Br)nc4c3c2-c2ccc(OC)cc2)cc1,.,10%[76.3 µM],.,.,.
Cc1cc(O)c(NC(=O)c2ccco2)cc1C,1,11µM*,-5%,-15%,0%
C/C(CC(=O)Nc1ccc(N(C)C)cc1)=N\NC(=O)Cc1csc(N)n1,-32*,?,-3%,5%,0%
CCc1ccccc1NC(=O)CN(c1cc(C(F)(F)F)ccc1Cl)S(=O)(=O)c1ccccc1,.,7%[76.3 µM],.,.,.
O[N+]1=CC=CCC1=S.On1ccccc1=S.[Zn],-42*,.,.,-3%,.
Cc1ccc(-c2[nH]nc3c2C(c2cccnc2)C(C#N)=C(N)O3)cc1 (configuration not stated),-42*,-1%,6%[15.4 µM],-1%,0%
CCOC(=O)c1cc(-c2ccc(OC)cc2)nc2c1c(C)nn2CCC#N,5,-25%,13%,24%,0%
COc1cc(CN2CCCC(C(=O)c3ccc4c5c(cccc35)CC4)C2)cc(OC)c1O (configuration not stated),-39*,?,10%,-2%,-1%
CCOC(=O)c1ccc(N2C(=O)c3[nH]nc(-c4ccc(C)cc4)c3C2c2ccc(O)c(OCC)c2)cc1 (configuration not stated),.,0%[76.3 µM],.,.,.
Cc1cccc(C(=O)Nc2cccc(C(=O)N3CCOCC3)c2)c1,-3,7%,-3%,0%,1%
Cc1cccc2cc(C#N)c(NCCNC(=O)COc3ccccc3)nc12,-35*,3%,9%,14%,-1%
COC(=O)CCCC1=CC2=C(c3ccccc3)C(=O)C(C)(OC(=O)C3CCCC3)C(=O)C2=CN1CCN1CCOCC1 (configuration not stated),-35*!,-6%,.,9%[17.4 µM],-1%
O=C(O)c1ccc(-c2ccc3cc(C45CC6CC(CC(C6)C4)C5)c(O)cc3c2)cc1,-10,.,.,2%,.
CC(=O)c1ccc(NC(=S)Nc2cccc3cnccc23)cc1,-62*,2%,.,0%,0%
COC(=O)CN1C(=O)[C@@H]2[C@H](C1=O)[C@@H]1CC(C(=O)OC)=C[C@@H](C(=O)OC)C3C1=C(C(=O)C31CCCCC1)[C@@H]2C (some centres not stated),0,.,.,4%,.
SMILES,Coupling enz,GAA glycogen mod,GAA inh,aGlu spleen mod,B2AR arrestin
COc1ccc(C(=O)N/N=C/c2ccc(N3CCOCC3)o2)cc1OC,-35*,-6%,-8%,0%,-1%
CC1CCN(C(=O)CSc2nnc3c(n2)[nH]c2ccccc23)CC1,4,6%,.,.,0%
COCCN=c1scc(-c2cccs2)n1/N=C/c1ccc(O)c(O)c1O,-33*,?,8%,-9%,-1%
CC(C)(C(O)c1ccc([N+](=O)[O-])cc1)[N+](=O)[O-] (configuration not stated),-1,.,.,-8%,.
O=C(Cc1coc2ccc3ccccc3c12)N1CCCC1,-37*,-6%,-6%,-2%,-1%
Cc1ccc2c(c1)N(CCCC(=O)NCc1cccc(F)c1)C(=O)CO2,.,45µM*,.,.,.
CN1c2ccccc2C(C)(C)C12C=Cc1cc(O)ccc1O2 (configuration not stated),-17,12µM*,0%,-11%,-1%
CC(=O)OCCn1c2nc(=O)[nH]c(=O)c-2nc2cc(C)c(C)cc21,-19,6%,-15%,-9%,-1%
Cc1ccc(C)c(NC(=S)Nc2cccc3cnccc23)c1,-37*,-14%,5%,-2%,0%
CN(C)c1ncc2nc(-c3ccccc3)c(=O)n(C)c2n1,0,.,.,5%,.
Cc1ccc(/C=N/c2sc3c(c2C#N)CCC3)s1,-2,28µM*,6%,-3%,0%
O=C(Nc1ccc2nc(-c3ccco3)c(-c3ccco3)nc2c1)N1CCN(c2ccccn2)CC1,-41*,4%,7%,2%,0%
C/C(=N\NC(=O)c1ccc(O)cc1)c1ccc2c(c1)Nc1ccccc1S2,-1,?,-9%,-12%,0%
